{
  "source": "PubChem BioAssay (NCI)",
  "note": "This is part of a sample that, as a whole, favours compounds with a hit. Of some 83,000 tested, about 20% had one in any assay.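 The endpoint reported here, percent growth, reads 100 for growth as untreated, 0 for no net growth and -100 for all cells dead.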 The source made the active and inactive calls. The calls were made as follows: active = growth percent below 10; inactive = the rest.",
  "data": [
    {"test_system": "SK-MEL-2 melanoma", "assay": "NCI-60 one-dose screen, 48 h (100 = growth as untreated, 0 = no growth, -100 = all killed)", "details": "10 µM unless noted", "values": [
      {"smiles": "Cc1c2cccnc2c(C)c2c1c1cc(CO)ccc1n2C", "growth": "29.9% (inactive)"},
      {"smiles": "CCN1CCN(CC(=O)Nc2ccc(-c3cn4c(n3)sc3cc(Oc5ccnc(C(=O)NC)c5)ccc34)cc2)CC1", "growth": "42.5% (inactive)"},
      {"smiles": "COc1cc(OC)c2sc(-c3ccc(-n4cncc4-c4cc(OC)c(OC)c(OC)c4)cc3)nc2c1", "growth": "55.4% (inactive)"},
      {"smiles": "Ic1ccccc1I", "growth": "85.4% (inactive)"},
      {"smiles": "CCC1S/C(=N\\N=C(\\C)c2cc3cc(Cl)ccc3o2)N(c2ccccc2)C1=O", "note": "(stereo not given)", "growth": "299% (inactive)"},
      {"smiles": "CN(CCCNC(=O)CCOCCOCCOCCNC(=O)Cc1ccc2ccc3cccc4ccc1c2c34)CCCNc1cc(-c2ccc3ccccc3c2)nc2ccccc12", "growth": "-70.4% (active)"}
    ]},
    {"test_system": "EKVX NSCLC", "assay": "NCI-60 one-dose screen, 48 h (100 = growth as untreated, 0 = no growth, -100 = all killed)", "details": "10 µM unless noted", "values": [
      {"smiles": "CC1(C)[C@@H](O[C@@H]2OC[C@@H](O[C@@H]3O[C@H](CO)[C@@H](O)[C@H](O)[C@H]3O[C@@H]3OC[C@@H](O)[C@H](O)[C@H]3O)[C@H](O)[C@H]2O[C@@H]2O[C@H](CO)[C@@H](O)[C@H](O)[C@H]2O)CC[C@]2(C)[C@H]3CC[C@]45OC[C@@]6(CC[C@](C)(C=O)C[C@H]64)[C@H](O)C[C@@]5(C)[C@]3(C)CC[C@@H]12", "growth": "-65.4% (active)"},
      {"smiles": "O=C(CCl)NNc1nccc(Nc2ccc(S(=O)(=O)Nc3ccncc3)cc2)n1", "growth": "62.2% (inactive)"},
      {"smiles": "CS(=O)(=O)Nc1cc(-c2ccc3ncc(C#N)c(Nc4ccc(F)c(Cl)c4)c3c2)cnc1Cl", "growth": "-3.93% (active)"},
      {"smiles": "Cc1[nH]c(C2CC(c3ccc(C(F)(F)F)c(F)c3)=NN2c2ccccc2)c(C)c1C(=O)NCC(F)(F)F", "note": "(stereo not given)", "growth": "69.3% (inactive)"}
    ]}
  ]
}
